Assay outcomes: PubChem, Corson Lab, School of Medicine, Indiana University
This excerpt belongs to a sample that is enriched for hits.
FECH block: human FECH heme synthesis enzyme inhibition | P22830 | purified FECH, Ni-mesoporphyrin absorbance 550 nm | AID 1671448 | calls only at 10 µM (by protocol) | 20,000 compounds, 3.3% hits;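 active = enzyme reaction rate more than 3 SD below the solvent-only control wells on the same plate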;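 also: lower slope than DMSO wells means FECH inhibition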
Target sequence (P22830 whole entry, looked up): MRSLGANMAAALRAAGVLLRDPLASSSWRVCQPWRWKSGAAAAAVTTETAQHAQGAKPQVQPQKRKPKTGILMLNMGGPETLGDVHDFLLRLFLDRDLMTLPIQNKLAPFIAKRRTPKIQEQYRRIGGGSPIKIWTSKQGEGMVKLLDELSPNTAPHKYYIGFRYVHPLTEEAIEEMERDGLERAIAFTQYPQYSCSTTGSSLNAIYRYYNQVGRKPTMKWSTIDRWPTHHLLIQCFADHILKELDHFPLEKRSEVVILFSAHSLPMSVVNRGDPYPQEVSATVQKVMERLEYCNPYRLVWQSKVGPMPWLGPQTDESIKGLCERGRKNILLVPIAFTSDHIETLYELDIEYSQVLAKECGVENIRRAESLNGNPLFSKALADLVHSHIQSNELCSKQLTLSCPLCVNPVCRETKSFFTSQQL
* hit, by the source's call; i = inactive; + = active, no number.

SMILES | FECH block
CN1CCN2C[C@@H](NC(=O)c3ccc(N4CC(=O)NC4=O)cc3)C[C@H]2C1 | i
CCOc1cccc(-c2ccc(Cn3ccnc3)cn2)c1 | i
Cc1cc(Cl)cc2c(=O)n(CC3(CO)CCC3)cnc12 | +
O=c1cc(CNc2cccc(C(F)(F)F)c2)nc2nc(NCc3ccc(Cl)cc3)[nH]n12 | i
Cc1cc(C)n(CCNC(=O)c2cccc3ccnn23)c(=O)n1 | i
COc1ccc(CNc2c(-c3ccc4c(c3)CCCC4)c(=O)c2=O)cc1 | i
CCC(=O)Nc1cccc(C(=O)NCc2ccccc2-n2ccnc2)c1 | i
Cc1ccc(NC(=O)CN2CCN(Cc3ccc(F)cc3Cl)S2(=O)=O)cc1 | +
Cc1ccc(Cl)cc1NC(=O)N1CCC(n2cnc3cccnc32)CC1 | i
O=C(CCc1ccccc1)Nc1nc2n(n1)C(c1ccccc1Cl)C=C(c1ccccc1)N2 (configuration not stated) | i
CCn1c(=O)n(-c2ccc(C)c(C)c2)c2nc(-c3ccc(Cl)cc3)nc(C(N)=O)c21 | i
CC(C)OCCCNc1nc(Nc2ccc(F)cc2)c2cnn(-c3ccccc3)c2n1 | i
O=C([C@H]1CCCN1)N1CCc2[nH]nc(C(c3ccccc3)c3ccccc3)c2C1 | i
Cc1nonc1CN(C)Cc1ccc(C(=O)Nc2c(C)nn(C)c2C)cc1 | i
CCc1csc(CNC(=O)c2cc(C3CC3)[nH]n2)n1 | i
CCCc1nc(C(=O)N2CCCC3(C2)C(=O)N(C)c2ccccc23)cs1 (configuration not stated) | i
COc1ccc(CNC(=O)C2CCCN2c2nnc(N3CCCC3=O)s2)c(OC)c1 (configuration not stated) | +
Cc1cccc(NC(=O)N2CCC(n3cnc4cccnc43)CC2)c1 | i
O=C(CN1c2ccc(Br)cc2-c2ccccc2S1(=O)=O)NCc1cccnc1 | +
O=C(CN1CCN(Cc2ccc(F)cc2Cl)S1(=O)=O)Nc1ccc(F)c(Cl)c1 | i
CC(C)c1nc(CNC(=O)c2ccc(-c3ccoc3)nc2)no1 | i
O=C1[C@@H]2C[C@H](O)CCN2C(=O)CN1Cc1cccc2[nH]ccc12 | i
Cc1cccc(OCC(=O)Nc2cc(N3CCCS3(=O)=O)ccc2C)c1 | +
CC(C)CN(CCn1c(=O)oc2ccccc21)Cc1cnn(C)c1 | i
Cc1cc2nc(CSc3nnc(-c4cc(C)n(C)n4)o3)cc(=O)n2o1 | i
SMILES | FECH block
COc1cc(C(=O)N(Cc2nc3nc(C)cc(C)n3n2)c2cccc(C)c2)cc(OC)c1OC | i
CCc1cc(Sc2ccc(NC(=O)c3cc(OC)cc(OC)c3)cc2)n2ncnc2n1 | i
Cc1ccc(C2=CC(c3ccc(Cl)cc3)n3nc(NC(=O)c4ccc(F)cc4)nc3N2)cc1 (configuration not stated) | +
COC(=O)c1ccccc1NC(=O)NCCc1nc2cccnc2n1C1CCCCC1 | i
Cc1cccc(NC(=O)CN2C(=O)CC(c3ccccc3)=Nc3ccccc32)c1C | i
Cc1cccc(NC(=O)CN2CCN(Cc3ccc(F)cc3)S2(=O)=O)c1 | i
CNC(=O)C1CCC(Cn2c(=O)c3sccc3n(CC(=O)Nc3ccc(F)cc3)c2=O)CC1 (configuration not stated) | i
COc1ccc(CN2CCCN(CC(=O)Nc3cccc(Cl)c3)S2(=O)=O)cc1 | i
Cc1cc(Sc2ccccc2NC(=O)COc2ccc(Cl)cc2)n2nc(-c3ccccc3)nc2n1 | i
Cc1ccc(CNC(=O)CN2CCCN(Cc3cccc(F)c3)S2(=O)=O)cc1 | i
COc1cc(OC)cc(C(=O)Nc2ccccc2Sc2c(C)c(C)nc3ncnn23)c1 | +
COc1ccc(N2CCN(C(=O)c3nc4ccccc4n(C)c3=O)CC2)cc1 | i
CCC(C(=O)Nc1ccc(Nc2nc(C)cc(Nc3ccccc3)n2)cc1)c1ccccc1 (configuration not stated) | i
CN1C(=O)C(CCC(=O)N2CCCOCC2)(Cc2ccccc2)c2ccccc21 (configuration not stated) | i
Cc1cccn2c(CNC(=O)c3ccc(-c4ncn[nH]4)cc3)cnc12 | i
CCCNCc1cc(=O)n2[nH]c(NCc3ccc(OC)cc3)nc2n1 | +
Cc1ccc(NCc2cc(=O)n3[nH]c(NCc4ccc(F)cc4)nc3n2)cc1 | i
Cc1cccc(C(=O)Nc2nc3n(n2)C(c2ccccc2Cl)C=C(c2ccc(Cl)cc2)N3)c1 (configuration not stated) | i
NS(=O)(=O)c1ccc(CCNC(=O)CCCN2C(=O)c3cccnc3Sc3ccccc32)cc1 | i
O=C(Nc1cc(-c2cccc(Cl)c2)no1)C1CCN(c2ncnc3c2nc2n3CCCCC2)CC1 | i
CCOc1ccc(Nc2nc(N(C)CCO)nc3c2cnn3-c2ccccc2)cc1 | i
Cc1cccc(NC(=O)CSCc2nc(-c3ccccc3)no2)c1C | i
O=C(CCN1CCCCO1)N(Cc1ccc2c(c1)OCO2)C1CCCC1 | i
CC(C)(C)c1nnc(NC(=O)NCc2cccnc2)s1 | i
Cc1ccc(NC(=O)NCCc2nc3cccnc3n2C2CCCCC2)cc1F | i
SMILES | FECH block
Cc1ncc(CN(CCO)Cc2cccs2)[nH]1 | i
CCOc1ccc(NC(=O)CN2CCN(Cc3cccc(C)c3)S2(=O)=O)cc1 | i
COc1ccc(CCNC(=O)C2CCCN2c2nnc(N3CCCCC3=O)s2)cc1OC (configuration not stated) | i
CCc1nc2nc(C)[nH]n2c(=O)c1NC(=O)Nc1ccc(C)c(Cl)c1 | i
CNC(=O)c1ccc(Cn2c(=O)c3cc(OC)c(OC)cc3n(CC(=O)NCCCOC)c2=O)cc1 | +
COc1ccc(NC(=O)NCCn2c(-c3ccncc3)nc3cccnc32)cc1 | i
CCc1nc(-c2cc(S(N)(=O)=O)ccc2OC)no1 | +
O=C(CN1CCN(Cc2ccc(F)cc2Cl)S1(=O)=O)Nc1ccc(Br)cc1 | i
CC(=O)Nc1cccc(-c2n[nH]c(Cc3ccccc3)n2)c1 | i
O=C(CSc1nc(-c2ccc3c(c2)OCO3)nc2cc(=O)[nH]n12)Nc1ccc2c(c1)OCO2 | i
COc1ccc(NC(=O)CN2CCCN(Cc3ccc(Cl)cc3)S2(=O)=O)cc1Cl | +
Cc1cc(C)n(-c2cc(Nc3ccc(Cl)cc3)ncn2)n1 | i
Cc1cc(C)cc(-n2c(CN3CCN(S(=O)(=O)c4ccc(Cl)s4)CC3)nc3cccnc32)c1 | i
Cc1ccccc1Cn1cc(C(=O)Nc2ccc(F)c(F)c2)ccc1=O | i
CN1CC2(CCN(C(=O)c3coc4c3C(=O)CCC4)C2)OC1=O (configuration not stated) | i
CC(C)n1cnc2nc(CSc3ccccc3NC(=O)c3cccc(F)c3)cc(=O)n21 | +
Cc1cc(NC(=O)COc2ccccc2F)n(-c2ncnc3c2cnn3-c2ccc(Cl)cc2)n1 | i
O=C(Nc1nc2n(n1)C(c1ccccc1)C=C(c1ccc(Cl)cc1)N2)c1ccccc1 (configuration not stated) | i
CCOc1ccc(N(Cc2nc3nc(C)cc(C)n3n2)C(=O)c2cccc(C)c2)cc1 | i
Cc1ccc(S(=O)(=O)NCCn2c(C(F)(F)F)nc3cccnc32)cc1 | i
COc1cccc(-c2c(Nc3ccccc3C)oc3c2c(=O)n(C)c(=O)n3C)c1OC | i
CCCc1cc(Sc2ccc(NC(=O)c3cccc(F)c3)cc2)n2ncnc2n1 | +
O=C1CN(Cc2cccc(C(F)(F)F)c2)S(=O)(=O)c2ccccc2N1Cc1ccccc1 | i
CCS(=O)(=O)N1CCN(c2nc(C)cc(N3CCCC3)n2)CC1 | i
Cc1cc(C)n(-c2cc(NC3CCCC3)ncn2)n1 | i
CCCc1c(C)nc2ncnn2c1Sc1ccc(NC(C)=O)cc1 | i
CCOc1ccccc1NCc1nc2nc(C)c(Cc3ccc(Cl)cc3)c(=O)n2[nH]1 | +
